# Reference: PubChem BioAssay AID777 (Sanford-Burnham Center for Chemical Genomics, 2007)
# Among all 96,000 compounds or so, about 19,000 (20%) were called active.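 How the source made its calls: active means blocking of liver enzyme CYP2C9 beyond about 50% at 5 µM (limit read from the data); inactive means the rest.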 Only a sample is shown.
# Target: Cytochrome P450 2C9 (Homo sapiens) (UniProt P11712)
# Test: blockers of cytochrome P450 2C9 activity – biochemical, luminescence, ADME assay, primary screen (AID 777)
# Settings: CYP2C9 Supersomes, luciferin-H conversion, at 5 µM, active compounds read high
# Chain of Cytochrome P450 2C9 (Homo sapiens) (P11712 whole entry, looked up): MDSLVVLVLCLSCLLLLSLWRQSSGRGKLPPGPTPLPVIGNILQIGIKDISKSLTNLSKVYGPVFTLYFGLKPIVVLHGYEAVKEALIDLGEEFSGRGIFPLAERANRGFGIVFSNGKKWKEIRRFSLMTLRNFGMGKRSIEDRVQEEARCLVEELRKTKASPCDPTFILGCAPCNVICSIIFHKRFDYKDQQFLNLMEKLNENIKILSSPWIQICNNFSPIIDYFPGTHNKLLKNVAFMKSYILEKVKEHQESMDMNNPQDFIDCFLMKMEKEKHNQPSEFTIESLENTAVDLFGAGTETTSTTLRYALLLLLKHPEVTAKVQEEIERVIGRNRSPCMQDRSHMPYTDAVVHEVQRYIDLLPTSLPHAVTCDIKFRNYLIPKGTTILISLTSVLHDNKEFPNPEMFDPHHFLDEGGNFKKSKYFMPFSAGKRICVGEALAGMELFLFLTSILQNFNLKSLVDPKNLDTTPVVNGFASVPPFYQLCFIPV
row,Compound,inhibition
1,COc1ccc(NC(=O)C(NC(C)=O)C(=O)NCc2ccccc2Cl)cc1 (centres undefined),37.2% (inactive)
2,Cc1ccc(S(=O)(=O)N2CCCC2C(=O)NCc2ccco2)cc1 (centres undefined),-48.4% (inactive)
3,CC(=O)N1CCCc2cc(S(=O)(=O)CCC(=O)N3CCN(c4ccccc4)CC3)ccc21,-45.2% (inactive)
4,Cc1nc2c(-c3ccccc3)c(C)[nH]n2c(=O)c1Cl,43.9% (inactive)
5,CCOCCn1c(C(C)C)nc2ccccc21,5.1% (inactive)
6,COc1ccccc1NC1=NC(c2ccc(Cl)cc2)N=C(N)N1 (centres undefined),-7.5% (inactive)
7,CN(C)c1ccnc(Oc2ccc(F)cc2)c1C#N,40.8% (inactive)
8,NC(=NC(=O)c1ccccc1)N1CCOCC1,4.1% (inactive)
9,COc1ccc(S(=O)(=O)N(C)CC(=O)Nc2ccc3c(c2)OCCO3)cc1OC,27.4% (inactive)
10,COc1cc(OC)c(C(=O)Nc2ccc(N(C)C)cc2)cc1OC,33.3% (inactive)
11,O=C(Nc1ccccc1)c1ccccc1NC(=O)C(F)(F)F,74.8% (active)
12,CC1=CC(C)(C)Nc2ccc(OC(=O)CN3C(=O)C4CCCCC4C3=O)cc21 (centres undefined),10.9% (inactive)
13,CCN(CC)c1ccc(NC(=O)c2ccc(Cl)nc2)cc1,-69.8% (inactive)
14,Cc1cccc(NC(=O)N(Cc2cc3cc(C)cc(C)c3[nH]c2=O)CC2COCCO2)c1 (centres undefined),85.5% (active)
15,CC1=C(C)CC(C(=O)NNC(=O)c2ccccc2O)C(C(=O)O)C1 (centres undefined),21.8% (inactive)
16,O=C(Nc1cccc2ccccc12)N1CCN(Cc2ccc3c(c2)OCO3)CC1,38.9% (inactive)
17,Cn1cc(CCC(=O)NCc2ccc3c(c2)OCO3)c2ccccc21,-124% (inactive)
18,CSCCC(NS(=O)(=O)c1ccc2c(c1)oc(=O)n2C)C(=O)NC1CCCc2ccccc21 (centres undefined),-0.6% (inactive)
19,Cc1ccc(C2C(C#N)C(C#N)N3CCCN23)cc1 (centres undefined),-8.1% (inactive)
20,Cc1ccc(S(=O)(=O)N(c2cccc(C)c2)C2CCS(=O)(=O)C2)cc1 (centres undefined),7.2% (inactive)
21,O=C(CSc1nnc(-c2ccoc2)o1)N1CCOCC1,-12.9% (inactive)
22,COc1cc(=O)[nH]c(=O)n1C(=O)Cc1ccccc1,11.7% (inactive)
23,CCC(=O)Nc1cccc(NC(=O)c2cccnc2)c1,6.5% (inactive)
24,Cc1ccc(C)n1-c1ccncc1,40.5% (inactive)
25,CCC(C)(C(=O)NC1CCCCC1)N(C)C(=O)c1ccc2c(c1)OCO2 (centres undefined),-1.7% (inactive)

row,Compound,inhibition
1,O=C(CSc1nc(-c2ccco2)cc(C(F)(F)F)n1)NCc1cccs1,7.6% (inactive)
2,O=C(Nc1ccccc1)OCc1cn(-c2ccc(Cl)cc2)nn1,41.6% (inactive)
3,CCOc1ccccc1NC(=O)CCN1CCN(S(=O)(=O)c2ccc(OC)cc2)CC1,41.4% (inactive)
4,O=S(=O)(c1cccs1)N1CCN(Cc2ccccc2)CC1,69.5% (active)
5,C=CCN(C(=O)Nc1ccc2oc(C)nc2c1)c1ccccc1,22.8% (inactive)
6,COc1cccc(-c2nnc(N(C)C(=O)c3ccno3)s2)c1,2.4% (inactive)
7,Cc1ccc(-c2nc(C)sc2CC(=O)O)cc1,5.6% (inactive)
8,CSc1nc(C)nc2c1c(=O)n(C)c(=O)n2C,-6.6% (inactive)
9,Cc1ccsc1-c1nc(CSCC(=O)NCCN2CCCC2)c(C)o1,7.3% (inactive)
10,CC(=O)c1cc(NC(=O)c2ccccc2)c(=O)oc1/C=C/N(C)C,46.8% (inactive)
11,Cc1ccc(OCC(=O)Nc2ccc(-c3nnc(-c4ccco4)o3)cc2)cc1,66.3% (active)
12,Cc1cc(Nc2ccccc2)n(CCC#N)n1,-12.2% (inactive)
13,CC(C)Oc1ccc(CCc2n[nH]c(=S)n2Cc2ccccc2)cc1,16.2% (inactive)
14,Cn1c(SCC(=O)Nc2cccc(O)c2)nnc1-c1ccc(S(=O)(=O)N2CCOCC2)cc1,7.5% (inactive)
15,Cc1ccc(Nc2nc(C)cc(C)c2C(N)=O)cc1,6.2% (inactive)
16,O=C(c1cc(-c2ccc(O)cc2)on1)N1CCCc2ccccc21,55.3% (active)
17,CCCNC(=O)c1c(N)n(-c2ccc(S(N)(=O)=O)cc2)c2nc3ccccc3nc12,-2.9% (inactive)
18,Cc1ccc(C(=O)C[n+]2cc(-c3ccccc3)n3c2CCCCC3)cc1,-11.7% (inactive)
19,COc1ccc(-n2cnc3cc(NCc4ccco4)ccc32)cc1,32.8% (inactive)
20,N#Cc1ccc(CSc2nnc(-c3ccccn3)n2-c2ccc(Cl)cc2)cc1,7.5% (inactive)
21,N#C/C(=C(/O)Cc1cccc2ccccc12)c1nc2ccccc2s1,76.6% (active)
22,COC(=O)c1sc(=S)n(-c2ccccc2)c1N,3.7% (inactive)
23,CCC(c1nnnn1Cc1ccco1)N(Cc1cc2cc(OC)ccc2[nH]c1=O)C1CCCCC1 (centres undefined),58.2% (active)
24,Cn1c(CNc2nc(-c3ccccc3)cs2)nnc1SCC(=O)c1ccccc1,65.7% (active)
